# Assay results from PubChem BioAssay (NCI).
# This is part of a sample that, as a whole, favours compounds with a hit. Of some 83,000 tested, about 20% had one in any assay.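 48-hour exposure, single concentration, 96-well plates; percent growth endpoint where 0 means no net growth. Active: below 10.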 Unmarked numbers belong to inactive results. Calls of active or inactive are those of the source.
# Key:
# Assay in all cases: NCI-60 one-dose screen, 48 h (100 = growth as untreated, 0 = no growth, -100 = all killed)
# Settings in all cases: 10 µM unless noted
# NCI-H23 lung = system: NCI-H23 lung
# NCI-H226 lung = system: NCI-H226 lung
# NCI-H322M lung = system: NCI-H322M lung
# HOP-62 NSCLC = system: HOP-62 NSCLC
# NCI-H460 lung = system: NCI-H460 lung
# HOP-92 NSCLC = system: HOP-92 NSCLC
# NCI-H522 lung = system: NCI-H522 lung
# A549/ATCC NSCLC = system: A549/ATCC NSCLC
# 786-0 renal = system: 786-0 renal
# COLO 205 colon = system: COLO 205 colon
# DU-145 prostate = system: DU-145 prostate
# MALME-3M melanoma = system: MALME-3M melanoma
# MDA-MB-231 breast = system: MDA-MB-231 breast
# RXF 393 renal = system: RXF 393 renal
# SF-268 CNS = system: SF-268 CNS
# SF-295 CNS = system: SF-295 CNS
# SF-539 CNS = system: SF-539 CNS
# UACC-257 melanoma = system: UACC-257 melanoma
# M14 melanoma = system: M14 melanoma
# K-562 leukemia = system: K-562 leukemia
Compound,growth (NCI-H23 lung) [%],growth (NCI-H226 lung) [%],growth (NCI-H322M lung) [%],growth (HOP-62 NSCLC) [%],growth (NCI-H460 lung) [%],growth (HOP-92 NSCLC) [%],growth (NCI-H522 lung),growth (A549/ATCC NSCLC) [%],growth (786-0 renal) [%],growth (COLO 205 colon) [%],growth (DU-145 prostate) [%],growth (MALME-3M melanoma) [%],growth (MDA-MB-231 breast) [%],growth (RXF 393 renal) [%],growth (SF-268 CNS) [%],growth (SF-295 CNS) [%],growth (SF-539 CNS) [%],growth (UACC-257 melanoma) [%],growth (M14 melanoma) [%],growth (K-562 leukemia)
CCCCN(C(=O)CC)c1ccccc1,99.9,107,97.9,105,103,109,95.3%,96.5,99.2,99.7,99.7,100,105,115,98.6,99.8,100,95.5,91.8,
CCCCn1cnc2c(=O)[nH]cnc21,106,107,104,105,119,89.3,98.6%,107,105,111,,158,98.4,118,110,100,104,121,103,97.7%
CC(=O)OCC1OC(n2cnc3c(=S)nc(N)[nH]c32)C(OC(C)=O)C1OC(C)=O (centres undefined),88.3,68.2,77.3,49.3,67.2,28.4,83.5%,105,66,120,53.1,84.4,63.5,,76.8,40,85.7,,37.6,
C(=C\c1ccncc1)/c1ccncc1,98.7,96.4,90.8,101,107,87.9,5.51% (active),96.5,107,115,145,87.1,110,,146,107,104,108,105,
Cc1cc(CC(=O)NCCO)n(CCO)c(=O)c1,101,105,103,91,103,115,93.8%,94.1,108,104,110,115,109,110,101,104,107,93,103,
COC(=O)C1=C(C)C(=O)CC1,120,109,115,114,118,113,101%,112,108,141,,137,102,143,111,135,109,110,105,96.1%
C=CCOc1ccc(Cl)cc1Cl,111,104,113,113,110,77.3,108%,109,104,109,,113,91.5,132,104,98.2,96.8,115,101,5.12% (active)
C/C(O)=C(/C=N/C(=S)Nc1ccccc1)C(=O)Nc1ccccc1C,103,95.8,104,99.4,106,92.6,94.5%,97.3,102,110,,89.1,99.7,104,97.9,105,101,91.2,100,100%
